Eight compounds from PubChem BioAssay (Tox21) can be followed below.

Test [1] can be described thus: qHTS assay to identify small molecule agonists of the peroxisome proliferator-activated receptor delta (PPARd) signaling pathway - cell viability counter screen (AID 743211). Further: on the % scale 0 is the no-effect control and ±100 the full control effect; nearly all actives have a fitted effect of over 55% in size. An outline of the steps:
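PPARd-bla HEK293H cells (3000/well) were pre-incubated 5 h at 37 C, then exposed to compound for 17 h at 37 C. After 2 h with LiveBLAzer substrate, CellTiter-Glo was added to the same wells; luminescence read after 30 min at room temperature.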

Test [2] deals with Peroxisome proliferator-activated receptor delta (Homo sapiens) (UniProt Q03181). Briefly: qHTS assay to identify small molecule agonists of the peroxisome proliferator-activated receptor delta (PPARd) signaling pathway (AID 743212; calls by dose curve; further: on the % scale 0 is the no-effect control and ±100 the full control effect). Put shortly:
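HEK293H UAS-bla reporter cells, human PPARd system; compounds delivered in DMSO after 5 h plating, then at 37 C. Beta-lactamase FRET read, 2 h RT substrate step.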

The nature of test [3]: qHTS assay to identify small molecule antagonists of the peroxisome proliferator-activated receptor delta (PPARd) signaling pathway - cell viability counter screen (AID 743213). Further: on the % scale 0 is the no-effect control and ±100 the full control effect; nearly all actives have a fitted effect of over 50% in size. An outline of the steps: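 Agonist-stimulated (L165041, 300 nM final) HEK293H PPARd UAS-bla cells are exposed to compounds for 17 h at 37 C, and ATP-based luminescence (CellTiter-Glo) from the same wells reports cytotoxicity.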

Test [4] addresses Peroxisome proliferator-activated receptor delta (Homo sapiens) (UniProt Q03181). Briefly: qHTS assay to identify small molecule antagonists of the peroxisome proliferator-activated receptor delta (PPARd) signaling pathway (AID 743215; active means well fitted inhibition curve with a large enough effect in the signal ratio in the repeat runs, not every such curve was filed as active; the % refers to the signal ratio; further: series mostly up to about 62 µM; on the % scale 0 is the no-effect control and ±100 the full control effect). Put shortly:
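HEK293H UAS-bla, PPARd; agonist L165041 300 nM final with cpd in DMSO; 37 C 17 h; FRET substrate, RT 2 h; fluorescence intensity.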

Test [5] deals with Bile acid receptor (Homo sapiens) (UniProt Q96RI1). Briefly: qHTS assay to identify small molecule antagonists of the farnesoid-X-receptor (FXR) signaling pathway (AID 743217; active means well fitted inhibition curve with a large enough effect in the signal ratio in the repeat runs, not every such curve was filed as active; the % refers to the signal ratio; further: on the % scale 0 is the no-effect control and ±100 the full control effect). Put shortly:
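GeneBLAzer FXR-UAS-bla HEK 293T, CDCA-stimulated (50 uM final). Compound treatment 16 h, 37 °C. Detection: beta-lactamase cleavage of B/G FRET substrate, fluorescence.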

Test [6] can be described thus: qHTS assay to identify small molecule agonists of the farnesoid-X-receptor (FXR) signaling pathway - cell viability counter screen (AID 743218). Further: on the % scale 0 is the no-effect control and ±100 the full control effect; nearly all actives have a fitted effect of over 45% in size. An outline of the steps: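 Parallel cytotoxicity test: compound-treated (16 h, 37 C) HEK 293T FXR-bla reporter cells were lysed with CellTiter-Glo and luminescence recorded.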
In test [7] the target is Bile acid receptor (Homo sapiens) (UniProt Q96RI1). Briefly: qHTS assay to identify small molecule agonists of the farnesoid-X-receptor (FXR) signaling pathway (AID 743220; active means well fitted activation curve with a large enough effect in the signal ratio in the repeat runs, not every such curve was filed as active; the % refers to the signal ratio; further: on the % scale 0 is the no-effect control and ±100 the full control effect). Put shortly: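 Beta-lactamase reporter under UAS control in GeneBLAzer FXR HEK 293T cells (5000/well) measured with LiveBLAzer FRET substrate after 2 h at room temperature. Compound exposure lasted 16 h at 37C.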
Sequence of Bile acid receptor (Homo sapiens) (Q96RI1 whole entry, looked up): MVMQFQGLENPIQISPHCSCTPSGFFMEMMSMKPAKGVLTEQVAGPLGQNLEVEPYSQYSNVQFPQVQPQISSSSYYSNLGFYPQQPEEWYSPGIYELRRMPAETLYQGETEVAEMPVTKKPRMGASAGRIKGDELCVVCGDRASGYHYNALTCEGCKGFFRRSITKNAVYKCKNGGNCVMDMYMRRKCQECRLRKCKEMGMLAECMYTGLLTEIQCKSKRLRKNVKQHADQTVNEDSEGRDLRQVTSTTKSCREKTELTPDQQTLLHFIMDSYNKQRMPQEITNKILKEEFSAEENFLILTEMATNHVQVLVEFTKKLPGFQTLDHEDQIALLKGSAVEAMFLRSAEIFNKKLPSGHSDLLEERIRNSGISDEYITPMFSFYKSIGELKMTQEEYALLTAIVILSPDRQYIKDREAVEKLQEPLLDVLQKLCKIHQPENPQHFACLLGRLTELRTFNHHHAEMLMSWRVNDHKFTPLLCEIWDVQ

Test [8] is described as follows: qHTS assay to identify small molecule antagonists of the farnesoid-X-receptor (FXR) signaling pathway - cell viability counter screen (AID 743221; active means well fitted cell-killing curve with a large enough effect in the repeat runs, not every such curve was filed as active; further: on the % scale 0 is the no-effect control and ±100 the full control effect; nearly all actives have a fitted effect of over 50% in size). An outline of the steps:
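GeneBLAzer FXR-UAS-bla HEK 293T cells, compound plus chenodeoxycholic acid (50 uM final), 16 h at 37 C. CellTiter-Glo added to the same wells after the beta-lactamase read; luminescence read after 30 min at room temperature as viability.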

A short description of test [9]: qHTS assay to identify small molecule agonists of the vitamin D receptor (VDR) signaling pathway - cell viability counter screen (AID 743224). Further: nearly all actives have a fitted effect of over 50% in size. Further: potency means the concentration at half of the fitted maximal effect. An outline of the steps:
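Plated VDR-bla cells (4 h, 37C) received compound, incubated 16 h, then LiveBLAzer substrate 2 h RT; CellTiter-Glo added afterwards, luminescence read at 30 min.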

Test [10] can be described thus: qHTS assay to identify small molecule agonists of the NFkB signaling pathway (AID 1159509; active means well fitted curve in the direction sought with a large enough effect in the signal ratio in the repeat runs, not every such curve was filed as active; the % refers to the signal ratio). Put shortly: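 NFkB-bla ME-180 cells with a beta-lactamase reporter under an NF-kB response element were plated overnight, treated with compounds in DMSO for 5 hr at 37 C, then loaded with FRET substrate for 1.5 hr at room temperature.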
Test [11] is described as follows: qHTS assay to identify small molecule agonists of the NFkB signaling pathway - cell viability counter screen (AID 1159515; calls by dose curve; further: series mostly up to about 61 µM; on the % scale 0 is the no-effect control and ±100 the full control effect; nearly all actives have a fitted effect of over 55% in size). An outline of the steps:
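Using the same wells as the NFkB reporter read, ME-180 NFkB-bla cells given compounds for 5 hr were assessed for viability via CellTiter-Glo, with luminescence taken after a 30 min room-temperature incubation.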

The nature of test [12]: qHTS assay to identify small molecule agonists of the endoplasmic reticulum stress response signaling pathway (AID 1159516; active means well fitted activation curve with a large enough effect in the signal ratio in the repeat runs, not every such curve was filed as active; the % refers to the signal ratio; further: on the % scale 0 is the no-effect control and ±100 the full control effect). An outline of the steps: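 An ESRE-bla HeLa cell assay: compounds were pin-transferred from DMSO onto overnight-plated cells and left 5 hr at 37 C. Substrate was then loaded for 2 hr at room temperature before reading fluorescence at 460 nm and 530 nm.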

The nature of test [13]: qHTS assay to identify small molecule agonists of the endoplasmic reticulum stress response signaling pathway - cell viability counter screen (AID 1159517; calls by dose curve;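 further: HeLa cells carrying an ER stress response element beta-lactamase reporter; series mostly up to about 61 µM; on the % scale 0 is the no-effect control and ±100 the full control effect; nearly all actives have a fitted effect of over 50% in size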). Put shortly: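 Cells, HeLa ESRE-bla; density, 1,500/well; dosing, 5 hr at 37 C, 5% CO2; readout, CellTiter-Glo luminescence after 30 min RT.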
A short description of test [14]: qHTS assay to identify small molecule antagonists of the retinoid-related orphan receptor gamma (ROR-gamma) signaling pathway - cell viability counter screen (AID 1159520). Put shortly: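 Cytotoxicity was read from cellular ATP (CellTiter-Glo luminescence) after 16 hr at 37 C with 1 uM doxycycline induction. The inducer was added 2 hr after compound transfer to Tet-on ROR gamma CHO cells.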

Test [15] addresses Nuclear receptor ROR-gamma (Homo sapiens) (UniProt P51449). Briefly: qHTS assay to identify small molecule antagonists of the retinoid-related orphan receptor gamma (ROR-gamma) signaling pathway (AID 1159521). Put shortly: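 Tet-on ROR-gamma CHO cells with ROR response element-luciferase reporter; compounds added 2 hr before 1 uM doxycycline induction, then 16 hr at 37 C. Antagonism scored as decreased ONE-Glo luminescence.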

Test [16] can be described thus: qHTS assay to identify small molecule agonists of the AP-1 signaling pathway (AID 1159526; calls by dose curve; further: on the % scale 0 is the no-effect control and ±100 the full control effect).
In test [17] the target is Vitamin D3 receptor (Homo sapiens) (UniProt P11473). As to the kind of experiment: qHTS assay to identify small molecule agonists of the vitamin D receptor (VDR) signaling pathway (AID 743222; calls by dose curve; further: on the % scale 0 is the no-effect control and ±100 the full control effect). An outline of the steps: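 In VDR-bla cells, compound-induced beta-lactamase expression is quantified by FRET substrate fluorescence. Treatment lasts 16 h at 37C; substrate develops 2 h at room temperature.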
Sequence of Vitamin D3 receptor (Homo sapiens) (P11473 whole entry, looked up): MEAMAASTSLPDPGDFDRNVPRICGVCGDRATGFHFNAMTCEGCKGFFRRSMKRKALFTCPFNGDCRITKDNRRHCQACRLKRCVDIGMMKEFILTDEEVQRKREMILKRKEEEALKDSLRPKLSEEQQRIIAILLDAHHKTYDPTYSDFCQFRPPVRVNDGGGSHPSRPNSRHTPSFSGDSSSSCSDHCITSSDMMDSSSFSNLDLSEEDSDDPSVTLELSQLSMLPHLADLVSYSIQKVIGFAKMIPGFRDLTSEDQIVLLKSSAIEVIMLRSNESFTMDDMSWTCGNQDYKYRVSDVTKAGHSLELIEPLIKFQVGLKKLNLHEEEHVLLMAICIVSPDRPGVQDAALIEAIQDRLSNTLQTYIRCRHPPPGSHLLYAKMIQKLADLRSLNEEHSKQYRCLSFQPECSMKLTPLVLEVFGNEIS

For test [18] the target is unchanged. Briefly: qHTS assay to identify small molecule antagonists of the vitamin D receptor (VDR) signaling pathway (AID 743223; active means well fitted inhibition curve with a large enough effect in the signal ratio in the repeat runs, not every such curve was filed as active; the % refers to the signal ratio; further: on the % scale 0 is the no-effect control and ±100 the full control effect). An outline of the steps: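 VDR-bla cells were treated with compound plus 3 nM final 1alpha,25-dihydroxyvitamin D3 for 16 h at 37C. Beta-lactamase reporter read by B/G FRET substrate fluorescence after 2 h at room temperature. qHTS format.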

Test [19] is described as follows: qHTS assay to identify small molecule agonists of the AP-1 signaling pathway - cell viability counter screen (AID 1159525; calls by dose curve; further: nearly all actives have a fitted effect of over 55% in size). Put shortly:
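Luminescent ATP readout (Cell Titer Glo, 30 min RT), normalised to DMSO and tetra n-octyl ammonium bromide controls. Cells were ME-180 AP-1-bla in 0.5% dialyzed FBS Opti-MEM, with a 5 h, 37 °C compound exposure.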

Test [20] in a line: qHTS assay to identify small molecule antagonists of the vitamin D receptor (VDR) signaling pathway - cell viability counter screen (AID 743225). An outline of the steps:
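VDR-UAS-bla HEK 293T cells were plated and incubated 4 h at 37C, then dosed with compound plus 3 nM (final) 1-alpha,25-dihydroxyvitamin D3 for 16 h. After the 2 h beta-lactamase read, viability in the same wells was read as CellTiter-Glo luminescence after 30 min at room temperature.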

Inconclusive results are not listed. A number with no mark means an inactive call. The source made the active and inactive calls. Unless noted, the call rests on the fitted dose curve; in most records, active means well fitted curve in the direction sought with a large enough effect in the repeat runs; inconclusive means weak or mixed curves; inactive means no such curve, though single readings can be large; an effect the other way counts as inactive or inconclusive.

Sequence of Peroxisome proliferator-activated receptor delta (Homo sapiens) (Q03181 whole entry, looked up): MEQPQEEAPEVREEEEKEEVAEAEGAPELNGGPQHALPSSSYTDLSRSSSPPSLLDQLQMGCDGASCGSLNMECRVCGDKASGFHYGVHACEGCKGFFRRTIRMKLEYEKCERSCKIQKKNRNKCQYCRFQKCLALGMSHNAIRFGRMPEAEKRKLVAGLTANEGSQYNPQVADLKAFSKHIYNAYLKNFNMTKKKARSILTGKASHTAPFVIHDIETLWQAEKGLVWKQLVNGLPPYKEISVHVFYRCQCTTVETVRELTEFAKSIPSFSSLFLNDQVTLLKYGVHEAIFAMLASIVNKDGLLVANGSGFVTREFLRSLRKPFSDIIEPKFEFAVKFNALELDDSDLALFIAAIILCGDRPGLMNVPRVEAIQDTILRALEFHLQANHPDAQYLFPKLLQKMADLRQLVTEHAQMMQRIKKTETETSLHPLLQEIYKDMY

With `COCCOCCOCCOCCO`, the outcome in test [1], in test [2], in test [3], in [4], in test [8] and in [10] was inactive. Also, the result in [11], in [12], in test [14], in test [15] and in [16] was inactive. Besides, the Potency entry in [5], in [6], in test [7], in test [9] and in test [13] was “inactive” throughout.

In the case of `CC(=O)NCCCCCC(=O)O`, the call in [1], in test [2], in test [3], in test [4], in test [8] and in [17] was inactive. The outcome in [18], in test [10], in test [11], in [12], in test [14] and in test [15] was inactive. Further, the call in [16] was inactive. Moreover, the Potency result in test [6], in [9] and in test [13] was “inactive” throughout.

For the compound `Nc1cccc(O)c1`, the outcome in test [1], in [3], in test [8], in [17], in test [18] and in test [10] was inactive. The outcome in test [11], in [12], in [14], in [15], in test [19] and in test [16] was inactive. For the same compound, the Potency entry in test [6], in test [7] and in test [13] was “inactive” throughout.

Take `CCCOC(=O)C(C)O` (stereo not given): the compound was called inactive in [2], in test [8], in test [18], in test [20], in test [10] and in test [11]. Further, the compound was called inactive in [12], in [14], in test [15], in test [19] and in test [16]. The Potency entry in test [6], in test [7] and in test [13] was “inactive” throughout. In addition, in [9], the Potency is 56.1 µM (active).

With `O=C(OCc1ccccc1)C(=O)OCc1ccccc1`, the call in test [2], in [3], in test [8], in test [17], in test [18] and in test [10] was inactive. In addition, the result in test [11], in [12], in [14], in [15], in test [19] and in test [16] was inactive. Further, the Potency result in [6], in test [9] and in test [13] was “inactive” throughout.

For `CCCCCCCCSCC`, the result in test [1], in [2], in [3], in test [4], in test [8] and in test [17] was inactive. Besides, the result in test [10], in test [11], in [12], in [14], in [15] and in test [16] was inactive. Also, the Potency entry in [6], in test [9] and in test [13] was “inactive” throughout.

As for `O=C(OCC(O)CO)c1ccccc1Nc1ccnc2c(C(F)(F)F)cccc12` (stereo not given), the call in test [1], in test [3], in [8], in test [17], in test [18] and in test [20] was inactive. Moreover, the compound was classed as inactive in test [10], in [11], in test [12], in test [14], in test [15] and in [19]. For the same compound, in test [16], the compound was classed as inactive. The Potency result in test [6], in [7], in [9] and in test [13] was “inactive” in each case.

For `C[Si](C)=O`, the activity change, negative = cytotoxicity in [1] was 1.6% [at 5.95 µM]; in test [8] it was -2.54% [at 5.95 µM]; in [9] it was 2.87% [at 5.95 µM]; in test [13], -12.1% [at 6.95 µM]. Moreover, the activation was 0.307% [at 5.95 µM] in [2]; 2.56% [at 5.95 µM] in test [7]; 0.149% [at 6.95 µM] in [10]; -1.7% [at 6.95 µM] in test [12]; -3.55% [at 6.97 µM] in test [16]. For the same compound, the viability change, negative = cytotoxic is -0.681% [at 6.26 µM] in test [3], 5.27% [at 5.95 µM] in test [6] and 6.84% [at 6.95 µM] in test [20]. The ratio activity, negative = inhibition in [4] was 22.7% [at 6.26 µM]. Besides, in test [11], the activity, negative = cytotoxic is 10.4% [at 6.95 µM]. Further, the activity, negative = cytotoxicity in test [14] was 0.127% [at 8.39 µM]. In addition, the activity change, negative = inhibition in [15] is 3.36% [at 8.39 µM].
